Test results from PubChem BioAssay AID488841 (Sanford-Burnham Center for Chemical Genomics, 2010).
Screen size: about 1,400 compounds; about 380 (27%) were called active.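 How the source made its calls: active means mean inhibition above 50% across duplicate retests at 10 µM; inactive means the rest.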 The list shows a part of the results.

Assay: inhibition of NALP1/ASC/caspase-1 reporter signal in yeast, confirmation, NALP1 inhibitor project, S. cerevisiae, luminescence, single concentration (AID 488841);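 further: plate controls were DMSO in galactose medium for no effect and cells in plain SD medium for full effect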
Conditions: S. cerevisiae NALP1/ASC/Caspase-1 reporter, beta-gal luminescence; at 10 µM; hits give high values

inhibition, inactive:
O=S(=O)(Nc1ccncc1Cl)c1ccccc1 27.6%, Fc1ccc(Nc2ccnc(Nc3ccc(F)cc3)n2)cc1 29.5%, COC(=O)/C(=N/Nc1ccc(C)cc1)N1CCCc2ccccc21 32%, CCOc1ccc(C2N(c3ccc(F)cc3)C(=O)C3CCCN32)cc1 (centres undefined) 16.4%, c1cc2c3c(cccc3c1)NC1(CCCCCC1)N2 13.9%, O=C(NC(=S)NCCCN1CCOCC1)c1ccc([N+](=O)[O-])cc1 40%, O=[N+]([O-])c1ccc(N2CCCCC2)cc1 32.1%, CCOCC(O)CNC(=O)c1ccc(OC2CCN(C(=O)c3cccnc3)CC2)cc1 (centres undefined) 29.6%, Clc1ccc(C2=NNC(=NCc3ccc4c(c3)OCO4)SC2)cc1 27.9%, O=c1c(Br)c(N2CCCC2)cnn1-c1ccccc1 41.4%, CSc1nc(C)cc(OCCO)n1 27.2%, CCCCOc1ccccc1NC(=O)c1ccco1 34.8%, COc1ccc(-c2noc(CCC(=O)N3CCC(C)CC3)n2)cc1 48%, Cn1nc(-c2ccccc2)c(-c2nc(-c3ccc(Cl)cc3)no2)c1Cl 16.6%, NC(=O)C1(N2CCCCC2)CCN(Cc2nc(-c3cccs3)no2)CC1 37.5%, COCCCNCCOc1cc(C(C)C)ccc1C 30.8%, O=C(c1ccc(COc2ccccc2Br)cc1)N1CCCCC1 36.5%, O=C(/C=C/Sc1ccccc1)c1ccc(Cl)cc1 38.4%, CCCn1nc(NC(=O)c2ccccn2)c2cc3cc(C)ccc3nc21 13.2%, CCCCNC(=O)Nc1cc(C)on1 23.2%, C/C(=N\N(C)C)C1=C(O)c2ccccc2C1=O 29.9%, CCCCNC1CCS(=O)(=O)C1 (centres undefined) 24%, CC1Cc2ccccc2N1CC(=O)Nc1ccc2c(c1)OC(F)(F)O2 (centres undefined) 30.3%, COC(=O)c1ccc(NC(=O)c2ccccc2N(C)S(=O)(=O)c2ccccc2)cc1 37%, Cc1n[nH]c(C)c1S(=O)(=O)N1CCN(C2CCCCC2)CC1 16.5%, Cc1ccc(S(=O)(=O)NCC(=O)N(CC(=O)NC(C)(C)C)Cc2cccs2)cc1 31.3%, CC(C)OCCCNC(=O)c1cc2c(=O)n(C)c3ccccc3c2n1C 18.5%, CC(=O)Nc1cccc(OCCCNC(=O)C2CCC2)c1 28.2%, COc1ccc(-c2cc(-c3cc(OC)ccc3O)[nH]n2)cc1 49.4%, CCn1c2ccccc2c2cc(NC(=O)c3ccc(C)c([N+](=O)[O-])c3)ccc21 42.1%, N#CCc1c(C#N)c(N)nc(N2CCN(Cc3ccc4c(c3)OCO4)CC2)c1C#N 27.2%, COC(=O)C1(C(C[N+](=O)[O-])c2ccc(C)cc2)C(=O)NCC1c1ccco1 (centres undefined) 29.4%

inhibition, active:
CCOC(=O)COc1ccc2ccccc2c1/C=C/[N+](=O)[O-] 99.7%, Cc1ccccc1-c1ccc(C(=O)Nc2cccc(F)c2)o1 52.9%, Brc1ccc(C=Nc2ccc(Nc3ccccc3)cc2)s1 51.1%, CCCCCCCCCCCCCCCC[n+]1ccc(/C=N/O)cc1 82%, CCCCCCCCCCCCCCCC[n+]1ccc(C(N)=O)cc1 81.4%, O=C(Nc1ccc(C#Cc2ccccc2)cc1)C1CC1 56.5%, Cc1ccn2cc(-c3ccc(NC(=O)c4ccco4)cc3)nc2c1 82.7%, O=C1CC(c2ccccc2Cl)CC(O)=C1C=Nc1ccccc1 (centres undefined) 52.8%, O=C(c1nnsc1S(=O)c1ccc(Cl)cc1)N1CCOCC1 (centres undefined) 76.7%, CCCCCCCCCCCCCCCC[n+]1cccc(C(=O)N(CC)CC)c1 80.4%, Cc1cc(Br)ccc1OCCCCN1CCC(C)CC1 52.2%, C#CCN(C)CCCOc1ccc(Cl)cc1Cl 55.1%
